Only some compounds are listed: those with a hit (about 2.6% of all), similar ones and a draw of the others.
AmpC inh no det: inhibitors of E. coli AmpC beta-lactamase without detergent. Potency, µM (titrated, usually from 28.7 µM), for the others: top-dose activity change, negative = inhibition. AmpC nitrocefin hydrolysis, absorbance 480 nm, no detergent. 71,000 tested, 1.8% active. AID 585. P00811; note: % of control where 0% means no effect
Target sequence (P00811 whole entry, looked up): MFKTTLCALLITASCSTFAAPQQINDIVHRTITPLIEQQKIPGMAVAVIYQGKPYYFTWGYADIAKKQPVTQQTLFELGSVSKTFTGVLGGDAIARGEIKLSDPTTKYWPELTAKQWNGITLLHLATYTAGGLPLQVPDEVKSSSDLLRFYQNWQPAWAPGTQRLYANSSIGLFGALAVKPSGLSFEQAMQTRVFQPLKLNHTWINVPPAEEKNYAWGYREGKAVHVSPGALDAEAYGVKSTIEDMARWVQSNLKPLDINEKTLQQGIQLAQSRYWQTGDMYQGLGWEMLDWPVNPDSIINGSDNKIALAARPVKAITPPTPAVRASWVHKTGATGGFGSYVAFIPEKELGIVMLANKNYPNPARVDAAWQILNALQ
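Enzyme, pH 7.0 phosphate. Compound titrations were pre-incubated with AmpC for 15 min at room temperature before nitrocefin (stock 800 uM) addition; product formation was recorded at 480 nm every 20 s for 4 min.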
LT uptake inh: blocks cellular internalization of anthrax lethal toxin; Cells, anthrax lethal toxin internalization, FRET ratio (460/530); Potency, µM (top dose mostly 40 µM), without a hit: at the highest dose activity change, negative = inhibition, most hits filed as inhibitors; 70,000 tested, 0.67% active; AID 912; note: % is set by controls: 0 for no effect and ±100 for the full control effect; nearly all actives have a fitted effect of over 50% in size
AmpC inh det: blocks E. coli AmpC beta-lactamase in presence of detergent; Potency, µM (series often up to 28.7 µM), inactives show at the highest dose activity change, negative = inhibition; 71,000 tested, 0.09% active; AID 584; purified AmpC, nitrocefin hydrolysis with detergent; P00811; active = well fitted curve in the direction sought with a large enough effect; inconclusive = small, poorly fitted or top-dose-only effect; note: % is set by controls: 0 for no effect and ±100 for the full control effect
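E. coli AmpC (5.3 nM) in 20 mM phosphate pH 7.0 with 0.01% Triton X-100, preincubated 15 min RT with compound; nitrocefin (2 uL of 800 uM stock) hydrolysis followed by 480 nm absorbance every 20 s over 4 min.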
Prx2 Sm inh: Schistosoma mansoni Prx2 inhibition; Potency, µM; S. mansoni Prx2 activity coupled to TGR/GSH (TGR is thioredoxin glutathione reductase), NADPH fluorescence loss, qHTS; 65,000 tested, 0.07% active
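Prx2 inhibition was measured as reduced NADPH consumption when electrons flowed from NADPH through TGR and glutathione to Prx2 and H2O2. Plates were read kinetically over 8 min; enzyme reagents were held at 4 deg C during dispensing.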
* hit, by the source's call; ? = inconclusive; · = no result shown; ! = a repeat was not active; [ ] = remark or other dose. Unless noted, calls come from the whole dose curve. Potency is the fitted concentration of half-maximal effect.

SMILES	AmpC inh no det	LT uptake inh	AmpC inh det	Prx2 Sm inh
CCN1CCN(c2cc(C)c3cc(NC(=O)c4cncc(Br)c4)ccc3n2)CC1	111.8%	25.1µM*	-4.3%	>57
CCOc1cc(C2CC(=O)N3CN(C4CCCCC4)CSC3=C2C#N)ccc1O (stereo not given)	2.51µM*	-7.3%	12.5%	>57
CSc1nc2ccccc2n1CC(=O)Nc1ccccc1	5.5%	15.8µM*	4.4%	·
CCOC(=O)CCS(=O)(=O)c1nc(-c2ccccc2)cc(C(F)(F)F)n1	16.2%	?	1.1%	>57
O=C(c1ccccc1)[C@H](Nc1ccc2ccccc2c1)c1ccccc1	-16.9%[5.75 µM]	-26.4%[8 µM]	-1.8%[5.75 µM]	>57
Oc1cc(O)c2c(c1)O[C@H](c1ccc(O)c(O)c1)[C@@H](O)[C@@H]2c1c(O)cc(O)c2c1O[C@@H](c1ccc(O)c(O)c1)[C@H](O)C2	-14.3%[5.75 µM]	-6.8%[8 µM]	-4.2%[5.75 µM]	>57
COc1cccc(C2CC(=O)N3CN(c4ccccc4F)CSC3=C2C#N)c1 (stereo not given)	3.98µM*[single pt active]	?	8.1%	>57
Cc1nnc(N2C(=O)C(O)=C(C(=O)c3ccco3)C2c2ccc(F)cc2)s1 (stereo not given)	3.98µM*[single pt active]	-5.0%	11.7%	>57
CN1C[C@H](C(=O)N[C@@]2(C)O[C@@]3(O)[C@H]4CCCN4C(=O)[C@@H](Cc4ccccc4)N3C2=O)C=C2c3cccc4[nH]cc(c34)C[C@@H]21	22.2%[5.75 µM]	-3.4%[8 µM]	-3.9%[5.75 µM]	>11.4
Cn1c(=O)c2c(nc(C(=N)SCC(=O)O)n2C)n(C)c1=O	-9.4%[5.75 µM]	-24.0%[8 µM]	-2.3%[5.75 µM]	>57
CC(C)(C)c1ccc(OCC2CO2)cc1 (stereo not given)	-2.8%	-1.8%	9.3%	·
OC[C@@H]1O[C@@H](n2cnc3cncnc32)[C@@H](O)[C@H]1O	2.6%	-1.0%	-3.7%	>57
CCOCCCNC(=O)c1cc2c(-c3ccc(Cl)cc3)nn(C)c2s1	129.7%	-9.5%	8.2%	>57
CCc1ccc(C2C(C#N)=C(N)SC(N)=C2C#N)cc1	-16.0%	12.6µM*	-6.9%	·
O=C(O)/C=C\[C@H](O)c1ccc(Cl)cc1	-12.5%	-5.3%	-2.0%	>57
CC[C@H](C(=O)[C@H](C)[C@H](O)[C@H](C)CCc1ccc(C)c(O)c1C(=O)O)[C@H]1O[C@](CC)([C@@H]2CC[C@@](O)(CC)[C@H](C)O2)C[C@H]1C	10.7%[12.8 µM]	0.316µM*	-3.0%[12.8 µM]	>57
O=C(NCCN1CCCC1)c1ccc(CS(=O)(=O)c2c(Cl)cccc2Cl)o1	3.98µM*[single pt active]	-9.3%	12.7%	>57
Cn1cnc([N+](=O)[O-])c1SCC(=O)O	-11.6%[5.75 µM]	-8.7%[8 µM]	-2.6%[5.75 µM]	>57
Cc1cc(NC(=O)CSc2nc(-c3ccc(F)cc3)cs2)no1	-13.1%	-1.9%	-2.5%	>57
COc1ccc(NC(=O)NCCN2CCc3ccccc3C2)cc1	6.5%	-8.3%	-6.7%	>57
O=C1/C(=C/c2ccccc2)[C@@H](NC2CCCCC2)c2ccccc21	9.0%[5.75 µM]	3.98µM*	-2.1%[5.75 µM]	·
Cc1ccc(NC(=O)CSC(N)=O)cc1Cl	12.6µM*	14.8%	24.6%	>57
Clc1ccccc1CNCC1CCC(CNCc2ccccc2Cl)CC1 (stereo not given)	18.6%	3.98µM*	-0.2%	>57
N#Cc1ccccc1Cn1c(=O)n(Cc2ccc(C(=O)NCc3ccco3)cc2)c(=O)c2sccc21	3.98µM*[single pt active]	11.8%	9.1%	·
CC(C)c1ccc(C2CC(=O)N3CN(C)CSC3=C2C#N)cc1 (stereo not given)	3.98µM*[single pt active]	-8.4%	11.1%	>57
SMILES	AmpC inh no det	LT uptake inh	AmpC inh det	Prx2 Sm inh
O=C(NCCCN1CCCCC1)C1(S(=O)(=O)c2ccc(Cl)cc2)CC1	3.98µM*[single pt active]	-4.7%	13.9%	>57
CCOc1ccc(C2CC(c3cccc(C)c3)n3nc(N)nc3N2)cc1 (stereo not given)	30.6%	6.9%	10.2%	>57
CC(C)(C)c1cc(Br)ccc1OCC(=O)Nc1ncn[nH]1	-3.2%	7.94µM*	4.2%	·
CC(=O)N[C@H](c1ccccc1)[C@@]1(C)C[C@@H]1[C@@H](C)C(=O)Nc1ccc2ccccc2c1	89.6%	?	1.0%	>57
CCCCCCCCCCCCCC(=O)O[C@H]1[C@@H](C)[C@@]2(O)[C@@H](C=C(CO)C[C@]3(O)C(=O)C(C)=C[C@@H]23)C2C(C)(C)[C@]21OC(C)=O (stereo not given in full)	108.3%	?	-6.1%	>25.6
CCc1ccc(NC(=O)Cn2c(SC)nc3ccccc32)cc1	47.2%	?	5.0%	>57
Cc1cc(Cc2cc(C)cc(C(C)(C)C)c2O)c(O)c(Cc2cc(C)cc(C(C)(C)C)c2O)c1	-24.6%[5.75 µM]	3.16µM*	-2.2%[5.75 µM]	>57
O=C(Cn1nc(Cc2cccnc2)c2ccccc2c1=O)NCCCN1CCCC1=O	3.6%	-9.3%	7.6%	>57
COC(=O)c1cc(NC2c3ccccc3C(=O)N2c2cccnc2)cc(C(=O)OC)c1 (stereo not given)	3.98µM*[single pt active]	4.9%	12.6%	>57
CCCN1CCN(C(=O)C2CCN(S(=O)(=O)c3ccc4c(c3)oc(=O)n4C)CC2)CC1	3.98µM*[single pt active]	?	11.2%	>57
COc1cccc(-c2nn(C)c3sc(C(=O)N4CCN(c5ccccn5)CC4)cc23)c1	97.0%	10µM*	-2.9%	>57
O=C(NCCN1C(=O)C2C3C=CC(C3)C2C1=O)N1CCCCC1 (stereo not given)	3.98µM*[single pt active]	-6.6%	12.9%	>57
CCOC(=O)N1CCN(C(=O)CS(=O)Cc2nc(-c3ccc(C)cc3)oc2C)CC1 (stereo not given)	108.6%	-15.8%	12.3%	>57
O=c1[nH]c(SCc2c(Cl)c(Cl)c(Cl)c(Cl)c2Cl)nc(=S)[nH]1	-8.1%[5.75 µM]	0.0%[8 µM]	-5.0%[5.75 µM]	>57
C[C@H](Cc1ccc(O)c(O)c1)[C@@H](C)Cc1ccc(O)c(O)c1	-23.7%	15.8µM*!	-5.0%	>57
Cc1ccc(NC(=O)c2cc(C)on2)cc1	-14.5%	-25.2%	1.7%	>57
CCOC(=O)N1CCC(NC(=O)c2cc3c(=O)n(C)c4ccccc4c3n2C)CC1	158.0%	?	14.2%	>57
Cc1c(Cc2ccccc2)c(=O)oc2cc(OCc3nn[nH]n3)ccc12	10µM*[single pt active]	?	-3.4%	>57
CCOC(=O)OCC	-5.3%	-0.6%	6.4%	·
COc1ccc(Br)cc1C1CC(=O)N2CN(C)CSC2=C1C#N (stereo not given)	3.98µM*[single pt active]	-11.8%	13.1%	>57
Cc1ccccc1S(=O)(=O)Cc1ccc(C(=O)N2CCN(c3cccc(C)c3C)CC2)o1	84.8%	?	-3.2%	>57
CCNCCC1(CC)C(=O)NC(=O)NC1=O	-6.1%[5.75 µM]	4.8%[8 µM]	-1.5%[5.75 µM]	>57
O=C(O)C(Cc1cccs1)C(=O)O	-0.1%[5.75 µM]	0.7%[8 µM]	0.8%[5.75 µM]	>57
Cn1nc(-c2ccc(Cl)cc2)c2cc(C(=O)NC3CC3)sc21	3.98µM*[single pt active]	-1.7%	10.0%	>57
Oc1cc(O)c2c(c1)O[C@@H](c1ccc(O)c(O)c1)[C@H](O[C@@]1(c3cc(O)c(O)c(O)c3)Oc3cc(O)cc(O)c3[C@H](O)[C@@H]1O)C2	-21.2%[5.75 µM]	?	-2.1%[5.75 µM]	>57

Compound activity as filed in PubChem BioAssay.
